The panel holds about 83,000 compounds, 20% with a hit somewhere; the sample as a whole holds those more often.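 Interpretation: 100, growth as untreated; towards 0, rising growth inhibition; 0, no net growth; 0 to -100, cell death. Compounds scoring below 10 were considered active.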 Values without a mark were called inactive. Activity calls are given as the source filed them.
Key:
Assay in all cases: NCI-60 one-dose screen, 48 h (100 = growth as untreated, 0 = no growth, -100 = all killed)
Details in all cases: 10 µM unless noted
NCI-H23 lung = test system: NCI-H23 lung
NCI-H226 lung = test system: NCI-H226 lung
NCI-H322M lung = test system: NCI-H322M lung
HOP-62 NSCLC = test system: HOP-62 NSCLC
NCI-H460 lung = test system: NCI-H460 lung
HOP-92 NSCLC = test system: HOP-92 NSCLC
NCI-H522 lung = test system: NCI-H522 lung
A549/ATCC NSCLC = test system: A549/ATCC NSCLC
786-0 renal = test system: 786-0 renal
COLO 205 colon = test system: COLO 205 colon
DU-145 prostate = test system: DU-145 prostate
K-562 leukemia = test system: K-562 leukemia
MALME-3M melanoma = test system: MALME-3M melanoma
MDA-MB-231 breast = test system: MDA-MB-231 breast
SF-268 CNS = test system: SF-268 CNS
SF-295 CNS = test system: SF-295 CNS
SF-539 CNS = test system: SF-539 CNS
UACC-257 melanoma = test system: UACC-257 melanoma
M14 melanoma = test system: M14 melanoma

Row | SMILES | growth (NCI-H23 lung) [%] | growth (NCI-H226 lung) [%] | growth (NCI-H322M lung) [%] | growth (HOP-62 NSCLC) [%] | growth (NCI-H460 lung) | growth (HOP-92 NSCLC) | growth (NCI-H522 lung) | growth (A549/ATCC NSCLC) [%] | growth (786-0 renal) | growth (COLO 205 colon) | growth (DU-145 prostate) [%] | growth (K-562 leukemia) | growth (MALME-3M melanoma) | growth (MDA-MB-231 breast) | growth (SF-268 CNS) [%] | growth (SF-295 CNS) [%] | growth (SF-539 CNS) | growth (UACC-257 melanoma) | growth (M14 melanoma)
1 | CCCCCCCCCCCCCCCCCCOc1ccccc1N | 87.8 | 97.6 | 81.7 | 90.9 | 47.6% | 78.7% | 3.78% (active) | 25.5 | 25% | 46.3% | 62 | 86.6% | 102% | 24.7% | 56.6 | 54.3 | 20.5% | 55.4% | 72.9%
2 | COc1ccc(-c2nc(SC(C)C)nc(NNC(N)=O)c2C#N)cc1 | 97.8 | 95.4 | 94.2 | 83.7 | 94.5% | 78% | 63.4% | 88.6 | 95.5% | 117% | 94.2 | 25.7% | 81.2% | 78.8% | 84.9 | 88.7 | 85.1% | 99.8% | 99.6%
3 | COc1cc(/C=N/NC(=O)c2ccccc2Nc2cccc(C(F)(F)F)c2)ccc1O | 91.5 | 88.3 | 103 | 93.4 | 100% | 67.6% | 81.9% | 100 | 75.7% | 106% | 89.7 | 77.9% | 106% | 71.6% | 81.5 | 93.5 | 105% | 23.8% | 73.9%
4 | COc1ccccc1-c1c(-c2ccc(Cl)cc2)c2cc3c(cc2[nH]c1=O)OCCO3 | 72.8 | 84 | 89 | 89.8 | 66.3% | 80.7% | 62.4% | 63.6 | 85.4% | 92.6% | 83.6 | 44.3% | 87.4% | 95.5% | 68.2 | 58.5 | 88.2% | 73% | 72.5%
5 | COc1ccc(-c2c(-c3ccccc3)noc2N)cc1OC | 105 | 113 | 96.1 | 124 | 116% | 90.8% | 86.1% | 93.8 | 96.4% | 118% | 104 | 95% | 102% | 120% | 107 | 103 | 115% | 88.3% | 98.4%
6 | CCN(CC)CCCC(C)Nc1cc(-c2cccc(OC(F)(F)F)c2)nc2ccc(N3CCCC3)cc12 (configuration not stated) | 57.9 | 46.7 | 17.7 | 23.3 | -4.02% (active) | -5.67% (active) | 2.05% (active) | 10.7 | -19.7% (active) | -79% (active) | 37 | -46.5% (active) | -93% (active) | -50.3% (active) | 26 | 28.3 | -91.7% (active) | -81.1% (active) | -81.9% (active)
7 | CN1CCN(CCCNc2nccc(-c3c(-c4ccc(F)c(O)c4)nc4sccn34)n2)S1(=O)=O | 94.2 | 105 | 115 | 104 | 101% | 70.7% | 74.4% | 103 | 126% | 29.8% | 97.7 | 66% | -10.4% (active) | 70.8% | 104 | 101 | 113% | 33.8% | 20%
8 | CN1C(=O)N(C)[C@H]2NC(NN)=N[C@H]21 | 103 | 93.3 | 91.2 | 98.8 | 103% | 90.3% | 102% | 97.9 | 99.8% | 104% | 114 | 98.9% | 94.3% | 102% | 94 | 101 | 102% | 97.1% | 100%

Reference: PubChem BioAssay (NCI)
